Results published in PubChem BioAssay (EPA / NIEHS).
More than one record can exist for a structure, and the calls need not agree. Calls of active or inactive are those of the source. Rule for the calls: active = hit-call score of the fitted dose curve at least 0.9, where 1 is the maximum; inactive = score below 0.9.

target: Hypoxia-inducible factor 1-alpha (Homo sapiens) (UniProt Q16665); assay: ATG_HIF1a_CIS: Attagene CIS-FACTORIAL HepG2 Assay for human Hypoxia Inducible Factor 1 (HIF1A) (AID 2282951); settings: HepG2 Attagene cis-factorial HIF1a reporter transcription; actives raise or lower the signal
Sequence (Q16665 whole entry, looked up): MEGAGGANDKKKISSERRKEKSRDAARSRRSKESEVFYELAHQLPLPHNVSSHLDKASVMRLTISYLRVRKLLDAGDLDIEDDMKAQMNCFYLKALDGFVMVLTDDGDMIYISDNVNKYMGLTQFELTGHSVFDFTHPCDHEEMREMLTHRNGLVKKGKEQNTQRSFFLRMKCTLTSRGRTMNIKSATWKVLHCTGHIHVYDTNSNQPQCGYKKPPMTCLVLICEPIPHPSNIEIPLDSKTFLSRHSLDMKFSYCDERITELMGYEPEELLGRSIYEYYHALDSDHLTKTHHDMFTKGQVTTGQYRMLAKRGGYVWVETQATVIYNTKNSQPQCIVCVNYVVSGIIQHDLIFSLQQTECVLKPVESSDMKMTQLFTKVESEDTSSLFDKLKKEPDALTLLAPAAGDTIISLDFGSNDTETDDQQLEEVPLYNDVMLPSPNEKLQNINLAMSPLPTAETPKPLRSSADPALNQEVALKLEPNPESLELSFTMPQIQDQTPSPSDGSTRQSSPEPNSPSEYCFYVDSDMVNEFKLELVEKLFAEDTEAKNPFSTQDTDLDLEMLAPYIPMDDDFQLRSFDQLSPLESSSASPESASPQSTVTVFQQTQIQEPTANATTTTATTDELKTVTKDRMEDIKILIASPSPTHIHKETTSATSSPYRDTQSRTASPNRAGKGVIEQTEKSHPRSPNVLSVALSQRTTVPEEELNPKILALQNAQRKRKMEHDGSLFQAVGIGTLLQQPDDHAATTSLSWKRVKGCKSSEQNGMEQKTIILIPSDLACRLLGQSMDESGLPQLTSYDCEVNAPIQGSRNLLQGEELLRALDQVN
Method: ATG_CIS is a cell-based, multiplexed-readout assay that uses HepG2, a human liver cell line, with measurements taken at 24 hours after chemical dosing in a 24-well plate.ATG_HIF1a_CIS is one of 52 assay component(s) measured or calculated from the ATG_CIS assay. It is designed to make measurements of mRNA induction, a form of inducible reporter, as detected with fluorescence intensity signals by Reverse transcription polymerase chain reaction (RT-PCR) and Capillary electrophoresis technology.Data from the assay component ATG_HIF1a_CIS was analyzed into 1 assay endpoint. This assay endpoint, ATG_HIF1a_CIS, was analyzed with bidirectional fitting relative to DMSO as the negative control and baseline of activity. Using a type of inducible reporter, measures of mRNA for gain or loss-of-signal activity can be used to understand the reporter gene at the transcription factor-level as they relate to the gene HIF1A. Furthermore, this assay endpoint can be referred to as a primary readout, because this assay has produced multiple assay endpoints where this one serves a reporter gene function. To generalize the intended target to other relatable targets, this assay endpoint is annotated to the dna binding intended target family, where the subfamily is basic helix-loop-helix protein.
Human liver HepG2 cells are transiently transfected with multiple reporter transcription units (MRTUs) in 6-well plates using FuGene 6 reagent (Roche; 3 ml FuGene/1 mg DNA). The MRTU constructs are regulated by a cis-regulating element (promoter). […] A major difference between the CIS and TRANS system is that in CIS activities of endogenous TFs are measured, whereas the TRANS assay evaluates changes in activities of exogenous, chimeric NR-Gal4 proteins. […] At the end of 24 hour incubation, total RNA was isolated using TriZol reagent (Invitrogen). The isolated RNA is then reverse-transcribed using oligo(dT) primer and Mo-MLV reverse transcriptase (Invitrogen) with DNAse I (Ambion) treatment for 30 min. The one-tenth of the produced cDNA was amplified by PCR using Taq DNA polymerase (Invitrogen) and two reporter sequence-specific primers. The PCR products were fluorescently labeled by primer extension with 6-arboxyfluorescein (6-FAM) 5'-labeled reporter sequence-specific primer (2 min at 95 C, 20 s at 68 C and 10 min at 72 C) and these products were digested with 5U of HpaI (New England Biolabs) for 2h at 37 C. The fragments were purified using Qiaquick PCR columns (Qiagen), analyzed on an ABI 3130xL genetic analyzer (Applied Biosystems) with peak positions identified by using a set of X-rhodamine (ROX)-labeled MapMarker1000 molecular weight standards (BioVentures). The raw capillary electrophoresis data was processed using Attagraph software (Attagene).

| Structure (SMILES) | outcome | AC50 |
| --- | --- | --- |
| N#Cc1ccc(Cl)cc1 | inactive |  |
| Nc1nc(N)nc(Cl)n1 | inactive |  |
| Nc1ncn[nH]1 | inactive |  |
| O=c1oc2ccccc2c(O)c1C(CC(O)c1ccc(-c2ccc(Br)cc2)cc1)c1ccccc1 (stereo not given) | inactive | 14.6 µM (active) |
| CN(C)[C@@H]1C(=O)C(C(N)=O)=C(O)[C@@]2(O)C(=O)C3=C(O)c4c(O)ccc(Cl)c4[C@@](C)(O)[C@H]3C[C@@H]12 | inactive |  |
| Oc1cc(Cl)c(Cl)cc1Cl | inactive |  |
| CCOc1cc(C=O)ccc1O | inactive |  |
| OCCCCO | inactive |  |
| CCOP(=S)(OCC)SCSc1cc(Cl)ccc1Cl | inactive |  |
| Nc1ccc(Br)cc1 | inactive |  |
| C=C(C)C(=O)OCCCCOC(=O)C(=C)C | inactive |  |
| O=C/C(Cl)=C(/Cl)C(=O)O | inactive |  |
| O=S1(=O)OC(c2cc(Br)c(O)c(Br)c2)(c2cc(Br)c(O)c(Br)c2)c2ccccc21 | inactive |  |
| Cc1cc(C)cc(C)c1 | inactive |  |
| Cc1cc(C(F)(C(F)(F)F)C(F)(F)F)ccc1NC(=O)c1cccc(I)c1C(=O)NC(C)(C)CS(C)(=O)=O | inactive |  |
| CCNc1nc(NCC)nc(SC)n1 | inactive |  |
| CCOC(=O)Cc1ccccc1 | inactive |  |
| N#CCC#N | inactive |  |
| CCOP(=S)(OCC)SCS(=O)(=O)C(C)(C)C | inactive |  |

| Structure (SMILES) | outcome | AC50 |
| --- | --- | --- |
| [F][Sn]([c]1ccccc1)([c]1ccccc1)[c]1ccccc1 |  | 0.327 µM (active) |
| CCCCCCCCCCCCOS(=O)(=O)O | inactive | 11.1 µM (active) |
| CC(C)[C@H](C(=O)OC(C#N)c1cccc(Oc2ccccc2)c1)c1ccc(OC(F)F)cc1 (stereo not given in full) | inactive |  |
| CCOC(=O)C(SP(=S)(OC)OC)c1ccccc1 (stereo not given) | inactive |  |
| CCCCN(CCCCO)N=O | inactive |  |
| c1csc(-c2ccc(-c3cccs3)s2)c1 |  | 3.28 µM (active) |
| Oc1c(Cl)cc(Cl)cc1Cl |  | 41.6 µM (active) |
| C=C(C)[C@@H]1CC=C(C=O)CC1 | inactive |  |
| OC[P+](CO)(CO)CO | inactive |  |
| NC(=O)CCl | inactive |  |
| CC(C)N(C(=O)CCl)c1ccccc1 |  | 8.65 µM (active) |
| COC(F)(C(F)(F)C(F)(F)F)C(F)(C(F)(F)F)C(F)(F)F (stereo not given) | inactive |  |
| N#Cc1cccnc1 | inactive |  |
| ClCc1ccccc1CCl | inactive |  |
| O=C(NC(=O)c1c(F)cccc1F)Nc1cc(Cl)c(F)c(Cl)c1F | inactive |  |
| O=S(=O)(Oc1ccc(Cl)cc1)c1ccc(Cl)cc1 | inactive |  |
| CNC(=O)O/N=C/C(C)(C)S(C)(=O)=O | inactive |  |
| C1CN2CCN1CC2 |  | 50.5 µM (active) |
| O=C(NC(=O)c1c(F)cccc1F)Nc1ccc(Cl)cc1 | inactive |  |
